# Source: PubChem BioAssay (NCI)
# Compounds without any hit were thinned out: in the full panel of roughly 79,000, 15% have a hit. Unmarked numbers belong to inactive results. Active and inactive are the calls of the source. No stated cut-off is given here; in the data, active means growth inhibition above about 70%; inactive means the rest.
# Columns and labels:
# [1] = NCI Yeast Anticancer Drug Screen. Data for the wt1 strain (AID 149);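 further: 0% = growth of vehicle-treated wt1 cultures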; details: S. cerevisiae wt1 strain (SPY 50644) growth inhibition, stronger effect = higher value
# Summary of the method: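 Growth inhibition read against vehicle controls after compound exposure of the wt1 yeast strain.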
# [2] = NCI Yeast Anticancer Drug Screen. Data for the rad50EPP+ strain (AID 151);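 further: 0% = growth of vehicle-treated control cultures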; details: S. cerevisiae rad50 mutant strain, stronger effect = higher value
# Summary of the method: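 In this screen, rad50EPP+ yeast were exposed to compounds. Growth inhibition was scored against vehicle-treated controls.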
# [3] = NCI Yeast Anticancer Drug Screen. Data for the mgt1 strain (AID 153); details: S. cerevisiae mgt1 mutant growth inhibition, stronger effect = higher value
# Summary of the method: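 mgt1 strain exposed; growth vs vehicle control recorded as inhibition.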
# [4] = NCI Yeast Anticancer Drug Screen. Data for the rad50 strain (AID 155);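 further: 0% = growth of vehicle-only cultures of the same strain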; details: S. cerevisiae rad50 strain growth inhibition, stronger effect = higher value
# Summary of the method: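 Readout: growth inhibition relative to vehicle-treated cultures. Compound exposure was carried out in a genetically defined yeast strain deficient in DNA damage repair.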
# [5] = NCI Yeast Anticancer Drug Screen. Data for the mec2-1 strain (AID 157); details: S. cerevisiae mec2-1 strain, stronger effect = higher value
# Summary of the method: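 Vehicle-treated cultures served as reference for growth inhibition of compound-exposed mec2-1 yeast.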
# [6] = NCI Yeast Anticancer Drug Screen. Data for the rad14 strain (AID 159);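 further: 0% = growth of vehicle-treated control cultures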; details: S. cerevisiae rad14 strain growth inhibition, stronger effect = higher value
# Summary of the method: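 Growth inhibition vs vehicle controls; genetically altered yeast strain (DNA damage repair defect) treated with test compounds.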
# [7] = NCI Yeast Anticancer Drug Screen. Data for the sgs1 mgt1 strain (AID 161);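 further: 0% = growth of cultures given vehicle only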; details: S. cerevisiae sgs1 mgt1 strain, stronger effect = higher value
# Summary of the method: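 Read-out: growth inhibition vs vehicle controls. Cells: mutant yeast strain deficient in DNA damage repair.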
# [8] = NCI Yeast Anticancer Drug Screen. Data for the cln2 rad14 strain (AID 165);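 further: 0% = growth equal to vehicle treated cultures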; details: S. cerevisiae cln2 rad14 strain, stronger effect = higher value
# Summary of the method: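 Each compound was tested on cln2 rad14 yeast. Inhibition of growth was calculated against vehicle-exposed controls.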
# [9] = NCI Yeast Anticancer Drug Screen. Data for the bub3 strain (AID 167); details: S. cerevisiae bub3 mutant strain, stronger effect = higher value
# Summary of the method: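 Readout: yeast growth inhibition, expressed relative to vehicle-only wells. The test organism is a mutant strain from a panel with lesions in DNA repair or checkpoint genes.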
# [10] = NCI Yeast Anticancer Drug Screen. Data for the wt2 strain (AID 169);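 further: 0% = growth of vehicle-treated yeast cultures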; details: S. cerevisiae wt2 strain growth inhibition, stronger effect = higher value
# Summary of the method: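 Inhibition of yeast growth was determined after compound treatment, normalised to controls receiving only vehicle.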
# [11] = NCI Yeast Anticancer Drug Screen. Data for the mlh1 strain (AID 171);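 further: 0% = growth of vehicle-treated control cultures of the same strain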; details: S. cerevisiae mlh1 strain growth inhibition, stronger effect = higher value
# Summary of the method: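 Vehicle-normalised growth inhibition of a repair- or checkpoint-altered yeast strain following compound treatment.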
# [12] = NCI Yeast Anticancer Drug Screen. Data for the sgs1 strain (AID 173);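 further: 0% = growth of vehicle-only control cultures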; details: S. cerevisiae sgs1 mutant, stronger effect = higher value
# Summary of the method: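 Screen format: yeast with repair or checkpoint alterations, compound exposure, growth read relative to vehicle.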
# [13] = NCI Yeast Anticancer Drug Screen. Data for the mlh1 rad18 strain (AID 175); details: S. cerevisiae mlh1 rad18 strain growth inhibition, stronger effect = higher value
# Summary of the method: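 Vehicle-treated cultures served as the reference for growth inhibition in a yeast strain carrying DNA damage repair alterations exposed to each compound.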
# [14] = NCI Yeast Anticancer Drug Screen. Data for the rad18 strain (AID 177); details: S. cerevisiae rad18 mutant growth inhibition, stronger effect = higher value
# Summary of the method: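 Test articles were incubated with altered yeast defective in DNA damage repair. Results are given as inhibition of growth versus vehicle.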
# [15] = at 5.0 µM (retest, dose inferred, filed as 0.5)
# [16] = at 50.0 µM (retest, dose inferred, filed as 5.0)
smiles,measurement,setting,value
CC[C@@]1(OC(=O)CN(C)C)C(=O)OCc2c1cc1n(c2=O)Cc2cc3ccccc3nc2-1,growth inhibition,[1]; at 1.2 µM,-1%
same,growth inhibition,[1]; at 3.7 µM,1%
same,growth inhibition,[1]; at 11.0 µM,23%
same,growth inhibition,[1]; at 33.0 µM,85% (active)
same,growth inhibition,[1]; at 100.0 µM,93% (active)
same,growth inhibition,[2]; at 1.2 µM,42%
same,growth inhibition,[2]; at 3.7 µM,79% (active)
same,growth inhibition,[2]; at 11.0 µM,92% (active)
same,growth inhibition,[2]; at 33.0 µM,95% (active)
same,growth inhibition,[2]; at 100.0 µM,97% (active)
same,growth inhibition,[3]; at 1.2 µM,-1%
same,growth inhibition,[3]; at 3.7 µM,1%
same,growth inhibition,[3]; at 11.0 µM,32%
same,growth inhibition,[3]; at 33.0 µM,90% (active)
same,growth inhibition,[3]; at 100.0 µM,97% (active)
same,growth inhibition,[4]; at 1.2 µM,81% (active)
same,growth inhibition,[4]; at 3.7 µM,95% (active)
same,growth inhibition,[4]; [15],95% (active)
same,growth inhibition,[4]; at 11.0 µM,96% (active)
same,growth inhibition,[4]; at 33.0 µM,96% (active)
same,growth inhibition,[4]; [16],97% (active)
same,growth inhibition,[4]; at 50.0 µM,96.8% (active)
same,growth inhibition,[4]; at 100.0 µM,97% (active)
same,growth inhibition,[5]; at 1.2 µM,2%
same,growth inhibition,[5]; at 3.7 µM,23%
same,growth inhibition,[5]; [15],53%
same,growth inhibition,[5]; at 11.0 µM,89% (active)
same,growth inhibition,[5]; at 33.0 µM,94% (active)
same,growth inhibition,[5]; [16],96% (active)
same,growth inhibition,[5]; at 50.0 µM,99% (active)
same,growth inhibition,[5]; at 100.0 µM,97% (active)
same,growth inhibition,[6]; at 1.2 µM,2%
same,growth inhibition,[6]; at 3.7 µM,8%
same,growth inhibition,[6]; at 11.0 µM,44%
same,growth inhibition,[6]; at 33.0 µM,87% (active)
same,growth inhibition,[6]; at 100.0 µM,95% (active)
same,growth inhibition,[7]; [15],38%
same,growth inhibition,[7]; [16],95% (active)
same,growth inhibition,[7]; at 50.0 µM,93.6% (active)
same,growth inhibition,[8]; [15],15%
same,growth inhibition,[8]; [16],89% (active)
same,growth inhibition,[8]; at 50.0 µM,79.8% (active)
same,growth inhibition,[9]; at 1.2 µM,-7%
same,growth inhibition,[9]; at 3.7 µM,-9%
same,growth inhibition,[9]; [15],-3%
same,growth inhibition,[9]; at 11.0 µM,41%
same,growth inhibition,[9]; at 33.0 µM,90% (active)
same,growth inhibition,[9]; [16],93% (active)
same,growth inhibition,[9]; at 50.0 µM,93.7% (active)
same,growth inhibition,[9]; at 100.0 µM,96% (active)
same,growth inhibition,[10]; at 1.2 µM,-1%
same,growth inhibition,[10]; at 3.7 µM,10%
same,growth inhibition,[10]; at 11.0 µM,28%
same,growth inhibition,[10]; at 33.0 µM,84% (active)
same,growth inhibition,[10]; at 100.0 µM,93% (active)
same,growth inhibition,[11]; at 1.2 µM,0%
same,growth inhibition,[11]; at 3.7 µM,2%
same,growth inhibition,[11]; at 11.0 µM,42%
same,growth inhibition,[11]; at 33.0 µM,90% (active)
same,growth inhibition,[11]; at 100.0 µM,96% (active)
same,growth inhibition,[12]; at 1.2 µM,6%
same,growth inhibition,[12]; at 3.7 µM,28%
same,growth inhibition,[12]; at 11.0 µM,82% (active)
same,growth inhibition,[12]; at 33.0 µM,94% (active)
same,growth inhibition,[12]; at 100.0 µM,96% (active)
same,growth inhibition,[13]; [15],36%
same,growth inhibition,[13]; [16],94% (active)
same,growth inhibition,[13]; at 50.0 µM,97.2% (active)
same,growth inhibition,[14]; at 1.2 µM,1%
same,growth inhibition,[14]; at 3.7 µM,12%
same,growth inhibition,[14]; at 11.0 µM,60%
same,growth inhibition,[14]; at 33.0 µM,92% (active)
same,growth inhibition,[14]; at 100.0 µM,96% (active)
CC(=O)CC[N+](C)(C)C,growth inhibition,[1]; at 1.2 µM,0%
same,growth inhibition,[1]; at 3.7 µM,11%
same,growth inhibition,[1]; at 11.0 µM,2%
same,growth inhibition,[1]; at 33.0 µM,-5%
same,growth inhibition,[1]; at 100.0 µM,2%
same,growth inhibition,[2]; at 1.2 µM,-7%
same,growth inhibition,[2]; at 3.7 µM,4%
same,growth inhibition,[2]; at 11.0 µM,-4%
same,growth inhibition,[2]; at 33.0 µM,-15%
same,growth inhibition,[2]; at 100.0 µM,7%
same,growth inhibition,[3]; at 1.2 µM,-29%
same,growth inhibition,[3]; at 3.7 µM,-21%
same,growth inhibition,[3]; at 11.0 µM,-17%
same,growth inhibition,[3]; at 33.0 µM,-21%
same,growth inhibition,[3]; at 100.0 µM,-2%
same,growth inhibition,[4]; at 1.2 µM,-14%
same,growth inhibition,[4]; at 3.7 µM,-9%
same,growth inhibition,[4]; [15],31%
same,growth inhibition,[4]; at 11.0 µM,-4%
same,growth inhibition,[4]; at 33.0 µM,-14%
same,growth inhibition,[4]; [16],100% (active)
same,growth inhibition,[4]; at 50.0 µM,0.7%
same,growth inhibition,[4]; at 100.0 µM,-13%
same,growth inhibition,[5]; at 1.2 µM,4%
same,growth inhibition,[5]; at 3.7 µM,-3%
same,growth inhibition,[5]; [15],22%
same,growth inhibition,[5]; at 11.0 µM,-1%
same,growth inhibition,[5]; at 33.0 µM,-7%
same,growth inhibition,[5]; [16],59%
same,growth inhibition,[5]; at 50.0 µM,-22.7%
same,growth inhibition,[5]; at 100.0 µM,4%
same,growth inhibition,[6]; at 1.2 µM,5%
same,growth inhibition,[6]; at 3.7 µM,6%
same,growth inhibition,[6]; at 11.0 µM,-5%
same,growth inhibition,[6]; at 33.0 µM,0%
same,growth inhibition,[6]; at 100.0 µM,-2%
same,growth inhibition,[7]; [15],13%
same,growth inhibition,[7]; [16],51%
same,growth inhibition,[7]; at 50.0 µM,-30.9%
same,growth inhibition,[8]; [15],25%
same,growth inhibition,[8]; [16],30%
same,growth inhibition,[8]; at 50.0 µM,-41.7%
same,growth inhibition,[11]; at 1.2 µM,-13%
same,growth inhibition,[11]; at 3.7 µM,-6%
same,growth inhibition,[11]; at 11.0 µM,-11%
same,growth inhibition,[11]; at 33.0 µM,-9%
same,growth inhibition,[11]; at 100.0 µM,-22%
same,growth inhibition,[12]; at 1.2 µM,-8%
same,growth inhibition,[12]; at 3.7 µM,-12%
same,growth inhibition,[12]; at 11.0 µM,3%
same,growth inhibition,[12]; at 33.0 µM,3%
same,growth inhibition,[12]; at 100.0 µM,23%
same,growth inhibition,[13]; [15],26%
same,growth inhibition,[13]; [16],80% (active)
same,growth inhibition,[13]; at 50.0 µM,41.9%
same,growth inhibition,[14]; at 1.2 µM,-20%
same,growth inhibition,[14]; at 3.7 µM,-11%
same,growth inhibition,[14]; at 11.0 µM,14%
same,growth inhibition,[14]; at 33.0 µM,-2%
same,growth inhibition,[14]; at 100.0 µM,-10%
